The values below come from paper PMC11006913.

Residue numbers refer to the chain shown, from its start.

The target in the first assay is HOXA7 (Homo sapiens, UniProt P31268 116-202). As to the kind of experiment: PBM; 200 nM protein, PBS. The conditions noted are these: dsDNA, one strand shown.
Chain of HOXA7 (P31268 116-202): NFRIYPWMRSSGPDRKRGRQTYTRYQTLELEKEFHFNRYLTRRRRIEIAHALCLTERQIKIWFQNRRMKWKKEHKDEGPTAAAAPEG
Take CGTCCAGC: the binding signal is 8.59 upbm affinity estimate (log intensity, higher = more binding, comparable within an allelic series).

As for GCCCATTA, the binding signal was 11.3 upbm affinity estimate (log intensity, higher = more binding, comparable within an allelic series).

For GGCCATTA, the binding signal is 11.2 upbm affinity estimate (log intensity, higher = more binding, comparable within an allelic series).

Take CAGGGCCC: the binding signal was 8.32 upbm affinity estimate (log intensity, higher = more binding, comparable within an allelic series).

Turning to CGGCCCCC, the binding signal is 8.26 upbm affinity estimate (log intensity, higher = more binding, comparable within an allelic series).

Take ACCCATTA: the binding signal is 11.2 upbm affinity estimate (log intensity, higher = more binding, comparable within an allelic series).

As to ATTAGGTG, the binding signal was 10 upbm affinity estimate (log intensity, higher = more binding, comparable within an allelic series).

The next assay deals with HOXC10 (Homo sapiens, UniProt Q9NYD6 254-340). The assay is described as follows: PBM; 200 nM protein, PBS. The conditions noted are these: dsDNA, one strand shown.
Chain of HOXC10 (Q9NYD6 254-340): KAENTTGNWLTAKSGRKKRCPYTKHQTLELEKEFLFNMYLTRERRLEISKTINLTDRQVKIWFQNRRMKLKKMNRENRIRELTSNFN
Take GCGGGTCC: the binding signal was 10 upbm affinity estimate (log intensity, higher = more binding, comparable within an allelic series).

As for CACTGGGG, the binding signal was 10 upbm affinity estimate (log intensity, higher = more binding, comparable within an allelic series).

On to CTGGCGCA, for which the binding signal is 9.99 upbm affinity estimate (log intensity, higher = more binding, comparable within an allelic series).

Turning to AGGGGGCG, the binding signal is 10 upbm affinity estimate (log intensity, higher = more binding, comparable within an allelic series).

In the case of CCCCTCAG, the binding signal is 10.1 upbm affinity estimate (log intensity, higher = more binding, comparable within an allelic series).

Regarding GAGTTCCC, the binding signal is 9.93 upbm affinity estimate (log intensity, higher = more binding, comparable within an allelic series).

In the next assay the target is ALX4 (Homo sapiens, UniProt Q9H161 200-286). The assay is described as follows: PBM; 200 nM protein, PBS. Particulars: dsDNA, one strand shown.
Chain of ALX4 (Homo sapiens, UniProt Q9H161 200-286) (Q9H161 200-286): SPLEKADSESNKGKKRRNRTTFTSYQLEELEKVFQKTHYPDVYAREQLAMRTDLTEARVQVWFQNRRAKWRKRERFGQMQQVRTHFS
CGCCTGCC: the binding signal was 7.81 upbm affinity estimate (log intensity, higher = more binding, comparable within an allelic series).

For the sequence CGTCGACG, the binding signal is 7.89 upbm affinity estimate (log intensity, higher = more binding, comparable within an allelic series).

For the sequence CCGAGGGC, the binding signal was 8.14 upbm affinity estimate (log intensity, higher = more binding, comparable within an allelic series).

For the sequence CCCAGAGG, the binding signal was 8.01 upbm affinity estimate (log intensity, higher = more binding, comparable within an allelic series).

Turning to GAAGCCGC, the binding signal was 8.19 upbm affinity estimate (log intensity, higher = more binding, comparable within an allelic series).

The target of a further assay is T1, PAX4 (Homo sapiens, UniProt O43316 9-242, R200K).
T1 sequence: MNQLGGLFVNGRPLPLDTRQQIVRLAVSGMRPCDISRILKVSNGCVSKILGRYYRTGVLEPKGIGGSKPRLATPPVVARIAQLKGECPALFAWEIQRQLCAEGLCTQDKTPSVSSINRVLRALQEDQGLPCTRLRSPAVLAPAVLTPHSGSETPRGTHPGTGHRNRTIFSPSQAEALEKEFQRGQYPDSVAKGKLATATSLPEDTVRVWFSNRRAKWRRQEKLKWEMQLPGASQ
As to the kind of experiment: PBM; 200 nM protein, PBS. Particulars: dsDNA, one strand shown.
As for CCGAATTA, the binding signal was 11.8 upbm affinity estimate (log intensity, higher = more binding, comparable within an allelic series).

For CGGCCCCA, the binding signal is 9.24 upbm affinity estimate (log intensity, higher = more binding, comparable within an allelic series).

For the sequence ACCAATCA, the binding signal was 10.5 upbm affinity estimate (log intensity, higher = more binding, comparable within an allelic series).

As to GAAGCCGC, the binding signal was 9.31 upbm affinity estimate (log intensity, higher = more binding, comparable within an allelic series).

A further assay addresses T2, VENTX (Homo sapiens, UniProt O95231 78-163, Y115F).
T2 sequence: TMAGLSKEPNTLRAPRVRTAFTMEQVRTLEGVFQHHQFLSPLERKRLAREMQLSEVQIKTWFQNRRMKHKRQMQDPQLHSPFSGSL
As to the kind of experiment: PBM; 200 nM protein, PBS. The conditions noted are these: dsDNA, one strand shown.
For GCGGGTCC, the binding signal was 8.16 upbm affinity estimate (log intensity, higher = more binding, comparable within an allelic series).

Consider CGTCCAGC, for which the binding signal is 7.81 upbm affinity estimate (log intensity, higher = more binding, comparable within an allelic series).

For GCCCATTA, the binding signal is 11.8 upbm affinity estimate (log intensity, higher = more binding, comparable within an allelic series).

In the case of CACTGGGG, the binding signal is 7.93 upbm affinity estimate (log intensity, higher = more binding, comparable within an allelic series).

For GGCCATTA, the binding signal is 11.4 upbm affinity estimate (log intensity, higher = more binding, comparable within an allelic series).

In the case of CTCGGACC, the binding signal was 8.15 upbm affinity estimate (log intensity, higher = more binding, comparable within an allelic series).

Consider CAGGGCCC, for which the binding signal was 7.87 upbm affinity estimate (log intensity, higher = more binding, comparable within an allelic series).

Take TAATGGGA: the binding signal was 11.3 upbm affinity estimate (log intensity, higher = more binding, comparable within an allelic series).

For CCGAGTCC, the binding signal was 8.08 upbm affinity estimate (log intensity, higher = more binding, comparable within an allelic series).

As to GCCGGCAC, the binding signal was 7.98 upbm affinity estimate (log intensity, higher = more binding, comparable within an allelic series).

As to CCGGGTGC, the binding signal was 8.21 upbm affinity estimate (log intensity, higher = more binding, comparable within an allelic series).

As for CTGGCGCA, the binding signal was 8.2 upbm affinity estimate (log intensity, higher = more binding, comparable within an allelic series).

Consider CGCCTGCC, for which the binding signal was 8.31 upbm affinity estimate (log intensity, higher = more binding, comparable within an allelic series).

On to AATCCATT, for which the binding signal was 9.94 upbm affinity estimate (log intensity, higher = more binding, comparable within an allelic series).

Turning to GTTAATAA, the binding signal was 10.6 upbm affinity estimate (log intensity, higher = more binding, comparable within an allelic series).

On to CCGAATTA, for which the binding signal was 9.98 upbm affinity estimate (log intensity, higher = more binding, comparable within an allelic series).

As for CGTCGACG, the binding signal is 8.1 upbm affinity estimate (log intensity, higher = more binding, comparable within an allelic series).

With CGGCCCCA, the binding signal is 8.08 upbm affinity estimate (log intensity, higher = more binding, comparable within an allelic series).

In the case of AGGGGGCG, the binding signal is 8.23 upbm affinity estimate (log intensity, higher = more binding, comparable within an allelic series).

In the case of AACGATTA, the binding signal was 11.3 upbm affinity estimate (log intensity, higher = more binding, comparable within an allelic series).

Take CCCCTCAG: the binding signal was 8.01 upbm affinity estimate (log intensity, higher = more binding, comparable within an allelic series).

In the case of CGGCCCCC, the binding signal was 8.12 upbm affinity estimate (log intensity, higher = more binding, comparable within an allelic series).

For GCCAACCC, the binding signal is 8.24 upbm affinity estimate (log intensity, higher = more binding, comparable within an allelic series).

Consider AGCGATTA, for which the binding signal was 11.3 upbm affinity estimate (log intensity, higher = more binding, comparable within an allelic series).

On to CCGAGGGC, for which the binding signal is 8.11 upbm affinity estimate (log intensity, higher = more binding, comparable within an allelic series).

As to GAGTTCCC, the binding signal is 8.22 upbm affinity estimate (log intensity, higher = more binding, comparable within an allelic series).

Turning to CCCAGAGG, the binding signal is 7.81 upbm affinity estimate (log intensity, higher = more binding, comparable within an allelic series).

As for GAAGCCGC, the binding signal is 8.31 upbm affinity estimate (log intensity, higher = more binding, comparable within an allelic series).

Take ACCCATTA: the binding signal was 11.7 upbm affinity estimate (log intensity, higher = more binding, comparable within an allelic series).

As for ACCACGCC, the binding signal is 7.97 upbm affinity estimate (log intensity, higher = more binding, comparable within an allelic series).

For the sequence CTAATCGA, the binding signal is 11.1 upbm affinity estimate (log intensity, higher = more binding, comparable within an allelic series).

For the sequence CGATTAGC, the binding signal was 11.6 upbm affinity estimate (log intensity, higher = more binding, comparable within an allelic series).

For the sequence CACTGCGC, the binding signal was 8.18 upbm affinity estimate (log intensity, higher = more binding, comparable within an allelic series).

Regarding GCTCCGCC, the binding signal was 8.22 upbm affinity estimate (log intensity, higher = more binding, comparable within an allelic series).

Consider ATTAGGTG, for which the binding signal is 10.5 upbm affinity estimate (log intensity, higher = more binding, comparable within an allelic series).

As for AATATTTG, the binding signal was 9.7 upbm affinity estimate (log intensity, higher = more binding, comparable within an allelic series).

In a further assay the target is T3, PAX4 (Homo sapiens, UniProt O43316 9-242).
T3 sequence: T1 sequence with K192R
As to the kind of experiment: PBM; 200 nM protein, PBS. The conditions noted are these: dsDNA, one strand shown.
In the case of CCGAATTA, the binding signal is 12.4 upbm affinity estimate (log intensity, higher = more binding, comparable within an allelic series).

On to CGGCCCCA, for which the binding signal was 9.19 upbm affinity estimate (log intensity, higher = more binding, comparable within an allelic series).

For ACCAATCA, the binding signal is 10.6 upbm affinity estimate (log intensity, higher = more binding, comparable within an allelic series).

For GAAGCCGC, the binding signal was 9.25 upbm affinity estimate (log intensity, higher = more binding, comparable within an allelic series).

For a further assay, the target named is HOXB6 (Homo sapiens, UniProt P17509 132-218, K202E). As to the kind of experiment: PBM; 200 nM protein, PBS. Particulars: dsDNA, one strand shown.
Chain of HOXB6 (P17509 132-218 K202E): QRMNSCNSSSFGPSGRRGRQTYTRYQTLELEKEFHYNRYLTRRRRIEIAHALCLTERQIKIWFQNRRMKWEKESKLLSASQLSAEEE
On to GCCCATTA, for which the binding signal is 9.82 upbm affinity estimate (log intensity, higher = more binding, comparable within an allelic series).

In the case of GGCCATTA, the binding signal is 9.75 upbm affinity estimate (log intensity, higher = more binding, comparable within an allelic series).

Take AGGGGGCG: the binding signal was 9 upbm affinity estimate (log intensity, higher = more binding, comparable within an allelic series).

On to ACCCATTA, for which the binding signal is 9.84 upbm affinity estimate (log intensity, higher = more binding, comparable within an allelic series).

The next assay deals with ALX4 (Homo sapiens, UniProt Q9H161 200-286, Q225E). The assay is described as follows: PBM; 200 nM protein, PBS. Particulars: dsDNA, one strand shown.
Chain of ALX4 (Homo sapiens, UniProt Q9H161 200-286, Q225E) (Q9H161 200-286 Q225E): as the sequence (Q9H161 200-286) above, with Q26E counted along it
On to CGCCTGCC, for which the binding signal was 8.15 upbm affinity estimate (log intensity, higher = more binding, comparable within an allelic series).

CGTCGACG: the binding signal was 7.93 upbm affinity estimate (log intensity, higher = more binding, comparable within an allelic series).

Consider CCGAGGGC, for which the binding signal is 8.07 upbm affinity estimate (log intensity, higher = more binding, comparable within an allelic series).

In the case of CCCAGAGG, the binding signal was 8 upbm affinity estimate (log intensity, higher = more binding, comparable within an allelic series).

Regarding GAAGCCGC, the binding signal is 8.07 upbm affinity estimate (log intensity, higher = more binding, comparable within an allelic series).

Another assay deals with HOXA2 (Homo sapiens, UniProt O43364 129-215, R185T). As to the kind of experiment: PBM; 200 nM protein, PBS. The conditions noted are these: dsDNA, one strand shown.
Chain of HOXA2 (O43364 129-215 R185T): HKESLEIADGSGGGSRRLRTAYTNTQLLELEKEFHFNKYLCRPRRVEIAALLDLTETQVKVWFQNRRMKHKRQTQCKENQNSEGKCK
With CACTGGGG, the binding signal was 7.07 upbm affinity estimate (log intensity, higher = more binding, comparable within an allelic series).

On to AGGGGGCG, for which the binding signal is 7.3 upbm affinity estimate (log intensity, higher = more binding, comparable within an allelic series).

For the sequence CGGCCCCC, the binding signal was 7.13 upbm affinity estimate (log intensity, higher = more binding, comparable within an allelic series).

With CCGAGGGC, the binding signal was 7.12 upbm affinity estimate (log intensity, higher = more binding, comparable within an allelic series).

As to CCCAGAGG, the binding signal was 7.09 upbm affinity estimate (log intensity, higher = more binding, comparable within an allelic series).

The target of a further assay is MSX2 (Homo sapiens, UniProt P35548 130-214, R199I). As to the kind of experiment: PBM; 200 nM protein, PBS. The conditions noted are these: dsDNA, one strand shown.
Chain of MSX2 (P35548 130-214 R199I): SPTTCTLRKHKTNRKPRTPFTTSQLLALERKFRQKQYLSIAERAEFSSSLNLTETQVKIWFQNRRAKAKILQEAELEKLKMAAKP
Regarding CGTCCAGC, the binding signal was 9.63 upbm affinity estimate (log intensity, higher = more binding, comparable within an allelic series).

Consider ACCAATCA, for which the binding signal is 10.9 upbm affinity estimate (log intensity, higher = more binding, comparable within an allelic series).

As to CCGAGGGC, the binding signal is 9.49 upbm affinity estimate (log intensity, higher = more binding, comparable within an allelic series).

For the sequence GAAGCCGC, the binding signal is 9.54 upbm affinity estimate (log intensity, higher = more binding, comparable within an allelic series).

The target of the next assay is ALX3 (Homo sapiens, UniProt O95076 139-225, N203Q). As to the kind of experiment: PBM; 200 nM protein, PBS. Particulars: dsDNA, one strand shown.
Chain of ALX3 (O95076 139-225 N203Q): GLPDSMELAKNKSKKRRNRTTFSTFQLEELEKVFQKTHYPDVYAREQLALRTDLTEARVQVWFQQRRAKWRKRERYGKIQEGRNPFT
As to CTGGCGCA, the binding signal was 7.76 upbm affinity estimate (log intensity, higher = more binding, comparable within an allelic series).

For the sequence CGCCTGCC, the binding signal is 7.68 upbm affinity estimate (log intensity, higher = more binding, comparable within an allelic series).
